Laboratory results from the supplement of paper PMC11732987, “Enantioselective OTUD7B fragment discovery through chemoproteomics screening and high-throughput optimisation” (Communications Chemistry, 2025).

Key:
Test in all cases: log2 ratio of Biotin-Ahx-Ub-VS probe labelling (fragment/DMSO); higher = less target engagement (more negative = stronger competition), active = hit call of the paper (q ≤ 0.05, log2 ratio ≤ -1)
Conditions in all cases: compound concentration: 200 uM; treatment time: 3 h
USP34 = USP34 (UniProt Q70CQ2)
USP34, sequence (Q70CQ2 whole entry, the tested form may be a part): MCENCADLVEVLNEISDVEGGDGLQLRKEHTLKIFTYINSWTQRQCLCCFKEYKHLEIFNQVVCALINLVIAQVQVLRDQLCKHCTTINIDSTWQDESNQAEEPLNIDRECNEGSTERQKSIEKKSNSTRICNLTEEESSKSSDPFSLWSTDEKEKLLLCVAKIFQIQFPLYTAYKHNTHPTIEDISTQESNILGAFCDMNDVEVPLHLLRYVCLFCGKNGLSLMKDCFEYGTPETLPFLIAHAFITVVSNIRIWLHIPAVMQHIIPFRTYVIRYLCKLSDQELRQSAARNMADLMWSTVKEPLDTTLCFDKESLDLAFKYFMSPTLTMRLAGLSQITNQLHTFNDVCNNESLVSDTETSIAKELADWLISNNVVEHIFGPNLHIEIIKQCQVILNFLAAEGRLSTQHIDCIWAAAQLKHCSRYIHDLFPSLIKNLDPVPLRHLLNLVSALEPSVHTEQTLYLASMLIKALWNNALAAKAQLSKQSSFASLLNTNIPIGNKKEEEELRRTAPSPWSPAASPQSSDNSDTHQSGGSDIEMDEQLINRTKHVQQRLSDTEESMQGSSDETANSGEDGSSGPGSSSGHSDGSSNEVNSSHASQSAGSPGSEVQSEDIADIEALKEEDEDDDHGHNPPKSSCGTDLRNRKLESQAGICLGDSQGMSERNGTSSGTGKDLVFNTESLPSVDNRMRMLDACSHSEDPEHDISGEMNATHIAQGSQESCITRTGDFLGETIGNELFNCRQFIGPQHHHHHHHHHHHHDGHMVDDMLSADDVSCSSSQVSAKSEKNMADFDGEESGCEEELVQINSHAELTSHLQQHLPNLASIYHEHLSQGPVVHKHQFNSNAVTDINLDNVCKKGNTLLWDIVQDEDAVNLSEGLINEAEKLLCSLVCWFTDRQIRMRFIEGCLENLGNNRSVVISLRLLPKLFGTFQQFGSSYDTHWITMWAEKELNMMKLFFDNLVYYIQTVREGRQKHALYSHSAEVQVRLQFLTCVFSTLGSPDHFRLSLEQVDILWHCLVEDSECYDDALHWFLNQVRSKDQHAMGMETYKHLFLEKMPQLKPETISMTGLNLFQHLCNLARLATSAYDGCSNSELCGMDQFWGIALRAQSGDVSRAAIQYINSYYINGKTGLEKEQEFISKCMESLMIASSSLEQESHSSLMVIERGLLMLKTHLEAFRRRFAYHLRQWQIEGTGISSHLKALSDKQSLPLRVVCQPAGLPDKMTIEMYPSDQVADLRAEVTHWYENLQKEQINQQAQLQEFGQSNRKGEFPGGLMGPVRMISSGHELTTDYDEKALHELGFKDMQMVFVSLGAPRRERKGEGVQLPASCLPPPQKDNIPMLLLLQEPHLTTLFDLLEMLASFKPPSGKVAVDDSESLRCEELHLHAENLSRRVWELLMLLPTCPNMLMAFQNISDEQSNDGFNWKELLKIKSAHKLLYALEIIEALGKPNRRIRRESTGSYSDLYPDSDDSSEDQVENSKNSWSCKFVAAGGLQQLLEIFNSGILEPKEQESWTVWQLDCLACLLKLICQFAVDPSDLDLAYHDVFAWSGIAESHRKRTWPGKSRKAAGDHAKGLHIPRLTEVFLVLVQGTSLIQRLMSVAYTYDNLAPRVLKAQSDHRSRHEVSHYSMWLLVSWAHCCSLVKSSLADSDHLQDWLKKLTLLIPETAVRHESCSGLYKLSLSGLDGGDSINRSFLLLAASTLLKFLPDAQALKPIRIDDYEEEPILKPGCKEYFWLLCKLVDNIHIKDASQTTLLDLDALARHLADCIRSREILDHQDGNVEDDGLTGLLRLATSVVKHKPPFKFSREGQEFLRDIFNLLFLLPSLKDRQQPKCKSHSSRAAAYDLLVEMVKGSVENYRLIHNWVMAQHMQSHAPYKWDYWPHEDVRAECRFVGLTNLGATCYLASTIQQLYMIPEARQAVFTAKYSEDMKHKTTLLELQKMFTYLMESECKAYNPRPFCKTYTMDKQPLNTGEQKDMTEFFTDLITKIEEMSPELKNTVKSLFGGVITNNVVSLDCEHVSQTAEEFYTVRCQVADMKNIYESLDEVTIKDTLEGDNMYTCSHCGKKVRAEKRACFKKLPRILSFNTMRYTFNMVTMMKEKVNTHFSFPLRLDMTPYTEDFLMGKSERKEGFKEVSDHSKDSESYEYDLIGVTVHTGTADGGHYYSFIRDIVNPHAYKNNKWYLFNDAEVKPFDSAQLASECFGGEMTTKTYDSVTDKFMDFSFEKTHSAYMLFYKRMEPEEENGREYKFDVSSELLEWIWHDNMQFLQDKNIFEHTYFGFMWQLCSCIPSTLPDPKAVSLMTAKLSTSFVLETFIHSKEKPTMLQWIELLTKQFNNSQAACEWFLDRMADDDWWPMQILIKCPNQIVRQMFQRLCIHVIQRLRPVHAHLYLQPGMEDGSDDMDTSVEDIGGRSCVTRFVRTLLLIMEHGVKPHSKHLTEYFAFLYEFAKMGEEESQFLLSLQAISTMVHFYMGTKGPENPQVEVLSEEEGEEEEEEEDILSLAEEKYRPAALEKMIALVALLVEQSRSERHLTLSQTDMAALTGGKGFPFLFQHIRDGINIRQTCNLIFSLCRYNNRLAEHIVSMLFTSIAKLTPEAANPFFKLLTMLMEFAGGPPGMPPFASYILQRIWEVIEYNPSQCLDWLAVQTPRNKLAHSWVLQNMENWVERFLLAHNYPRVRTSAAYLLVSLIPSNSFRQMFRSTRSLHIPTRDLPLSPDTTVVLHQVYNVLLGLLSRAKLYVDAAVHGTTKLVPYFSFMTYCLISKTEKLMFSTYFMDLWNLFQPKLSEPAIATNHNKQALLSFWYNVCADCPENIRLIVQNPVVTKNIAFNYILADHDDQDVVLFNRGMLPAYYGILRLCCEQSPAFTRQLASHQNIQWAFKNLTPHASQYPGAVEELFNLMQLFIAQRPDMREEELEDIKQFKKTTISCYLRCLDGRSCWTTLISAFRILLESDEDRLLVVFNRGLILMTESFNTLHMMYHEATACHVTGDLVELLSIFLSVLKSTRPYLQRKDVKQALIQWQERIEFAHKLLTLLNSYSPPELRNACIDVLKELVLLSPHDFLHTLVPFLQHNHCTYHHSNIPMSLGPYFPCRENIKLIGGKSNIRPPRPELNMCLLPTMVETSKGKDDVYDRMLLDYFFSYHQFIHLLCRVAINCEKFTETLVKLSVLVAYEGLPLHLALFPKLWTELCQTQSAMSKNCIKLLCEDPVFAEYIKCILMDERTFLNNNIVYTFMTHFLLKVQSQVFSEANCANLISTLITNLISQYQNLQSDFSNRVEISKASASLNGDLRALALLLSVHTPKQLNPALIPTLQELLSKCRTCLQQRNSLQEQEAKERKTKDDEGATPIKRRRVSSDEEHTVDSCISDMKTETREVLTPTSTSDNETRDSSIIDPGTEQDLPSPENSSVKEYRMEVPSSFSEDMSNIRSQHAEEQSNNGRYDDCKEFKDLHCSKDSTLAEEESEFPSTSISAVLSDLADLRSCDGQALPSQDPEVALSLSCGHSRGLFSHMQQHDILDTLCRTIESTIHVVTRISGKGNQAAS
Outline: (§1)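 Each value is an average log2 ratio of fragment to vehicle, tested by unpaired t-test. The underlying Spectronaut label-free quantities were global-median-normalised, and only proteins with ≥2 unique peptides were included. Triplicate HEK293T lysate samples (495 µg) were exposed to fragment at 200 µM or vehicle for 3 h, then to Biotin-Ahx-Ub-VS at 0.5 µM final for 1 h, before NeutrAvidin enrichment of labelled DUBs, LysC and trypsin digestion, and diaPASEF LC-MS/MS.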

USP36 = target: T1, USP36 (UniProt Q9P275)
T1 sequence (whole entry): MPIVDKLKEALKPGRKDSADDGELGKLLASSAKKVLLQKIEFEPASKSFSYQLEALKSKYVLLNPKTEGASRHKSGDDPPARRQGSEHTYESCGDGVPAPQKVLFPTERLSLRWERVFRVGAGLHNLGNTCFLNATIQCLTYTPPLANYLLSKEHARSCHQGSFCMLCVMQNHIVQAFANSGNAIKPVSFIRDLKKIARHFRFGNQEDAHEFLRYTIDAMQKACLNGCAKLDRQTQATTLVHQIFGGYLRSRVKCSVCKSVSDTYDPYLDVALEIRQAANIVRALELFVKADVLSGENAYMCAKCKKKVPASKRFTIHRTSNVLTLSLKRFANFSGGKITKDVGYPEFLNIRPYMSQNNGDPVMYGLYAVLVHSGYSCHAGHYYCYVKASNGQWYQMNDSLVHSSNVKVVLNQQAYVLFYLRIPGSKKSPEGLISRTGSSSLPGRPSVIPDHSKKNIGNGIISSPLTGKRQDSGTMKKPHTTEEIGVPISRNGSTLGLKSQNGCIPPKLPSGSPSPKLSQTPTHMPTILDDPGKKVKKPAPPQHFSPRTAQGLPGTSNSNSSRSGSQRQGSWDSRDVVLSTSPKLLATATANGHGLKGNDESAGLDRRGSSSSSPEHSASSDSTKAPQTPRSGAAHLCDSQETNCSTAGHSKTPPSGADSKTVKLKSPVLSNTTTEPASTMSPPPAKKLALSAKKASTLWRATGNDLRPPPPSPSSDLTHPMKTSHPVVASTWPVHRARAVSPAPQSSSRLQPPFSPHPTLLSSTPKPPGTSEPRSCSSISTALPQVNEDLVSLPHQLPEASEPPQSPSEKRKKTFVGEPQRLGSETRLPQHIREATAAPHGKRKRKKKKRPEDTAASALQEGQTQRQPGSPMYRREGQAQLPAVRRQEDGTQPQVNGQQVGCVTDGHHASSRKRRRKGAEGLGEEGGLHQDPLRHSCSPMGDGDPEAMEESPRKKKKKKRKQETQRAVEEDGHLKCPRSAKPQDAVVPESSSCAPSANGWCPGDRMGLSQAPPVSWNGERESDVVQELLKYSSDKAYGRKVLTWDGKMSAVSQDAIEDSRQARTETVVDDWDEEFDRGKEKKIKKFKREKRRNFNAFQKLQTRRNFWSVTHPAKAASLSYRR
Outline: as §1

USP38 = target: T2, USP38 (UniProt Q8NB14)
T2 sequence (whole entry): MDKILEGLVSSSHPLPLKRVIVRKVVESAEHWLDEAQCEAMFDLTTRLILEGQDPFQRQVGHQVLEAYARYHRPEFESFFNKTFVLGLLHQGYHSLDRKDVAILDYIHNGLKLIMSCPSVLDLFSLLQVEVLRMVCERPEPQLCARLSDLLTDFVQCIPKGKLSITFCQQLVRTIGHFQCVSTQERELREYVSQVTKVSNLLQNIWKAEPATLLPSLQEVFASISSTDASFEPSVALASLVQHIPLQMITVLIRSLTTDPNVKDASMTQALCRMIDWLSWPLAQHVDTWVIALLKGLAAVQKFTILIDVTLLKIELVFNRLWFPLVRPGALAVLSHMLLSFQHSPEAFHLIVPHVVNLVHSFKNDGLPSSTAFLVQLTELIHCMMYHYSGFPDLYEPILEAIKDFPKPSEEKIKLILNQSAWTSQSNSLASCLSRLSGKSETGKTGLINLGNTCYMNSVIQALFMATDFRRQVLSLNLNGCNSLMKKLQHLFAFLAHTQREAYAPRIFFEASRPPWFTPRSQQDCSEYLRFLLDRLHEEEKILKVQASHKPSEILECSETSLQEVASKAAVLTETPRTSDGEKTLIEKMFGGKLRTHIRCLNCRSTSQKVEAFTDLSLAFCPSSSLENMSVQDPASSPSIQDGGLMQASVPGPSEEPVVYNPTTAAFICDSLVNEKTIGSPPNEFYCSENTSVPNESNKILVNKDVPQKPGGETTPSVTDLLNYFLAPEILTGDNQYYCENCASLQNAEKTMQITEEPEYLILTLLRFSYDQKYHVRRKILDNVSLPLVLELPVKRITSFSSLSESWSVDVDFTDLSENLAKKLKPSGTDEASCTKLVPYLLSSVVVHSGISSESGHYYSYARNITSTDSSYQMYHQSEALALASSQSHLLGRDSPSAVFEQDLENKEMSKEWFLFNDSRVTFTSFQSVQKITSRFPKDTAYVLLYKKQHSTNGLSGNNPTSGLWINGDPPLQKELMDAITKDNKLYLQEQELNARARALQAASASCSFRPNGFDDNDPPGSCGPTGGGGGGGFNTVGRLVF
Outline: as §1

USP39 = target: T3, USP39 (UniProt Q53GS9)
T3 sequence (whole entry): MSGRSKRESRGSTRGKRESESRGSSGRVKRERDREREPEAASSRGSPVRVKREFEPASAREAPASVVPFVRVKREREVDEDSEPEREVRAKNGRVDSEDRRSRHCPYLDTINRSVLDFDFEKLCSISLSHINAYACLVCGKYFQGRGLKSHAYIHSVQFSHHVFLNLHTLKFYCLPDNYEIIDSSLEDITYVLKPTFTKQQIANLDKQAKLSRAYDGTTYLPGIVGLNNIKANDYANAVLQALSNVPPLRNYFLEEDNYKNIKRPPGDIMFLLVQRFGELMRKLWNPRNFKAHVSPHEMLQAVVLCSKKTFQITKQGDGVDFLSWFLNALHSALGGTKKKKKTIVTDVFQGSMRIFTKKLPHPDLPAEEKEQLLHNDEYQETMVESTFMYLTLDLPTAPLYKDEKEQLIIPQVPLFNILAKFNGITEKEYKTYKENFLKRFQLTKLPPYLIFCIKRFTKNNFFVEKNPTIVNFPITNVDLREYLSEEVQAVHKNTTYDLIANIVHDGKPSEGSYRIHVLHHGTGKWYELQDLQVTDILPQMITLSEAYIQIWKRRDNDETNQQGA
Outline: as §1

USP4 = target: T4, USP4 (UniProt Q13107)
T4 sequence (whole entry): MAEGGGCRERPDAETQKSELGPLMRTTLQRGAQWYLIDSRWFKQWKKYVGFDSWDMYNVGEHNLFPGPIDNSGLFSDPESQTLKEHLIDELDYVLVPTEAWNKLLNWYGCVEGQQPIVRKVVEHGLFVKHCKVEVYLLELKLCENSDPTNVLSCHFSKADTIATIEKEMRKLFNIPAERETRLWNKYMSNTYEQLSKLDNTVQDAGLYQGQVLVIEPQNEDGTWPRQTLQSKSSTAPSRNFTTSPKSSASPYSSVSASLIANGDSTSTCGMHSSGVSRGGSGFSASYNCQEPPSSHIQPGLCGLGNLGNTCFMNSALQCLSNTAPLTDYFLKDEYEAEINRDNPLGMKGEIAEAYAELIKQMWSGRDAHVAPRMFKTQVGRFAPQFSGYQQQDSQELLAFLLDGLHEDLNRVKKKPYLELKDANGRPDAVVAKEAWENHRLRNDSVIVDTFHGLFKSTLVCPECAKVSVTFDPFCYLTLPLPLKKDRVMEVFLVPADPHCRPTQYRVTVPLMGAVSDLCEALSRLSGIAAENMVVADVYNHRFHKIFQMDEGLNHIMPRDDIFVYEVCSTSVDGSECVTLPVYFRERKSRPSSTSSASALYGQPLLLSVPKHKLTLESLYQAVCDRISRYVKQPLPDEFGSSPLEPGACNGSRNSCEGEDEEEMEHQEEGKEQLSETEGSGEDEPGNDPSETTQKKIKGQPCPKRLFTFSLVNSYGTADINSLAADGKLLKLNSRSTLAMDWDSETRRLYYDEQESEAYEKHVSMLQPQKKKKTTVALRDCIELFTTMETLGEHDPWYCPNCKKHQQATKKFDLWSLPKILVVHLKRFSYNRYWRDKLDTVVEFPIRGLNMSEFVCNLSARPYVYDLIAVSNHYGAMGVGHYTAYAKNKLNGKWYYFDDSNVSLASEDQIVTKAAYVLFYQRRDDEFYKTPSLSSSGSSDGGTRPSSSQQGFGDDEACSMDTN
Outline: as §1

Measured: log2 ratio of Biotin-Ahx-Ub-VS probe labelling

CC1CCc2onc(CNC(=O)CCl)c2C1 (stereo not given)
inactive: USP34 0.0236 | USP36 0.0286 | USP38 0.0155 | USP39 0.358 | USP4 0.094
